Structures are written as SMILES. The whole screen tested about 68,000 compounds, of which about 2,700 (4%) showed an effect of 50% or more. The sample holds strong results, similar compounds and a random draw of the others, so the mix is not that of the screen.

This test concerns Plasmodium berghei. Briefly: Screen against P. berghei liver stage (PbLuc), transformed with Luciferase, at 2uM. The test is classed as functional, HepG2. The conditions noted are these: tested at 2 uM.
`CCc1nc(CC(=O)N2CCC(C(=O)N(CC)CC)CC2)cs1`: the INHIBITION worked out at -6.37%. Next, `CC(C)NC(=O)N1C[C@@H](F)[C@@H](OCc2nc3ccccc3o2)C1`: 16.47%; `CN(C)c1ccc(CCCNC(=O)NCC(O)c2ccsc2)cc1` (centres undefined): 34.55%; `COCCNc1c(-c2ccc(C)cc2)c(=O)c1=O`: -21.29%. For the molecule `CC(c1ccc(-c2cnc(N)nc2)cc1)N1CCOCC1` (centres undefined), the INHIBITION is on record as 41.78%. As for `CC(C)N(C(=O)CCc1ccco1)C1CCOCC1`, the figure is 76.6%; as for `Cc1nc(N(Cc2ccncc2)CC2CCCO2)c2ccsc2n1` (centres undefined), -59.39%; as for `Cn1cnnc1S(=O)(=O)C1CCN(S(=O)(=O)c2ccccc2F)CC1`, -8.91%. Next, `Cc1cc(C(=O)N2CC[C@@H]3CN(C)S(=O)(=O)[C@@H]3CC2)no1`: -27.81%; `Cc1cn[nH]c1C1COCCN1C(=O)c1ccc2c(c1)CCCC2` (centres undefined): 72.17%; `CCNC(=O)C1CCN(Cc2ccccc2OCC(F)(F)F)CC1`: 8.59%. Turning to `Cc1nn(C)c(N2CCOCC2)c1CNCc1ccnc(N(C)C)c1`, the INHIBITION was 17.11%. On to `COc1c(CNC2CCc3ccccc32)c(C(C)C)nn1C` (centres undefined), for which the INHIBITION is 24.65%. Next, `CCS(=O)(=O)N1CCc2ccc(NC(=O)Nc3cccc(F)c3)cc21`: 78.93%. Consider `O=C1CN(C(=O)c2cc3ccc(Br)cc3[nH]2)CCN1`, for which the INHIBITION came out at 57%. Take `CCc1ccc(C(=O)N2CCCN(Cc3csc(CC)n3)CC2)o1`: the INHIBITION is 50.61%.

Consider `CC(C)(C)c1nccc(C2(c3ccccc3Cl)CCNCC2)n1`, for which the INHIBITION stood at 2.06%.

As for `COCCn1ccc(NC(=O)Nc2ccncc2)n1`, the INHIBITION worked out at 1.94%. Next, `CCN1CCN(C)C(=O)C12CCN(Cc1ccsc1)CC2`: 39.18%; `O=C(NCCc1ccc(Cl)s1)N1CCS(=O)(=O)CC1`: -13.46%.

As to `CN(Cc1ccccn1)C(=O)[C@]12COC[C@H]1CN(Cc1cnn(C)c1)C2`, the INHIBITION is recorded as 0.3%. As for `CC(C)c1ccc(OCCC(=O)N2CCC(C(N)=O)CC2)cc1`, the figure is 3.33%; as for `CN(Cc1noc(C2CC2)n1)C1CCN(CCc2cccs2)C1` (centres undefined), 30.88%. As for `NC1CC(C(F)(F)F)=NC=C1c1ccc(Cl)cc1` (centres undefined), the figure is -19.36%; as for `CCc1c(C)nc2ccccc2c1N1CCC(NC(C)=O)CC1`, 50.59%.

For `CN(C)S(=O)(=O)N1CCC(Oc2ccccn2)CC1`, the INHIBITION is -19.47%.

Take `CCc1nccn1C1CCCN(C(=O)c2ccn(-c3ccccc3)n2)C1` (centres undefined): the INHIBITION was 6.54%. As for `CC(C)c1cc(C(=O)NCC2CCCN(C(C)C)C2)n(C)n1` (centres undefined), the figure is 48.04%. As for `Cc1nc(CCN(C)C(=O)CN2CCCCCC2)no1`, the figure is 51.9%; as for `CN(C)C(=O)n1c(C(=O)NC(C)(C)CO)cc2c1c1ccccc1n2C`, 50.35%; as for `CC(C)c1ccc(OCCC(=O)N2CCC(CC(N)=O)CC2)cc1`, 31.19%. As for `CC(Cn1cccn1)NC(=O)NCCc1cccs1` (centres undefined), the figure is -26.87%; as for `CCC(C(=O)Nc1ccc2nc(C)oc2c1)N1CCCC1=O` (centres undefined), 14.06%. Regarding `CCN1CCN(C(=O)c2scnc2C)CC1`, the INHIBITION was found to be -25.82%.

On to `CCc1c(C)noc1-c1cnc(NC2CC2)nc1-c1cnc(C)cn1`, for which the INHIBITION was 26.93%.

As for `CC(C)c1noc(C[S+]([O-])CC(=O)Nc2cc(F)ccc2F)n1` (centres undefined), the INHIBITION is listed as 12.35%.

Turning to `O=C(Nc1cc[nH]n1)c1ccc(COCC(F)(F)F)cc1`, the INHIBITION was -20.91%. As for `CSc1ncccc1C(=O)Nc1ccc(Cn2ccccc2=O)cc1`, the figure is 52.45%.

For `Cc1noc(C(C)Nc2ccc3c(c2)CCC3)n1` (centres undefined), the INHIBITION is -46.99%.

With `COc1ccc(C(C)NCc2c[nH]nc2C)cc1OC` (centres undefined), the INHIBITION amounted to 66.4%. Next, `O=C(NCc1ccccc1)N1CCn2c(Cn3cccn3)cnc2C1`: 6.33%; `Cc1cnc(C)c(N2CCCC(CO)(Cc3cccc(Cl)c3)C2)n1` (centres undefined): 8.14%; `CN1C(=O)[C@@H]2CC[C@H]1CN(Cc1cccc(OCc3ccccn3)c1)C2`: 26.75%.

As to `Cc1cnn(C2CCCN(C(=O)Cc3ccc4c(c3)CCO4)C2)c1` (centres undefined), the INHIBITION came out at 11.95%.

Regarding `Fc1cccc(Nc2nc(N3CCCC3)nc3c2CNCC3)c1`, the INHIBITION came out at 32.67%. As for `Cc1cnc(N2CCc3cc(C(=O)O)c(N(C)C)nc3CC2)nc1`, the INHIBITION is -1.81%. Next, `CC(NCc1cccs1)c1ccc(OCc2nccn2C)cc1` (centres undefined): 63.46%. As for `CC(C)(C)c1csc(CNC(=O)C2NCCc3[nH]cnc32)n1` (centres undefined), the figure is 12.08%; as for `Cc1ccc(-c2ccc(Cl)nn2)cc1S(N)(=O)=O`, -62.18%; as for `CC(C)NC(=O)N1CCC[C@H]1C(=O)NCCCc1cccc(F)c1`, -22.24%. As for `Cn1cnc2c1C(COCC1CCOCC1)CN(C(=O)c1ccco1)C2` (centres undefined), the figure is -39.19%. For the molecule `CCN(Cc1ccccc1)C(=O)CN1CCCC(Cn2cncn2)C1` (centres undefined), the INHIBITION was 33.16%. On to `Cc1cnc(CN(C)C2CCN(CC(=O)Nc3c(C)n[nH]c3C)C2)o1` (centres undefined), for which the INHIBITION worked out at 36.65%. Next, `Cc1cc(C)cc(OCC(=O)N2CCCN(CC(N)=O)CC2)c1`: -28.76%; `Cc1ccc(CN2CCc3onc(C(=O)Nc4cccnc4)c3C2)o1`: 34.37%; `COC1CC2(CCN(Cc3ccc4c(c3)OCO4)CC2)C1`: 69.22%. As for `COCc1cc(NCCc2ccc(S(N)(=O)=O)cc2)n2nccc2n1`, the INHIBITION is 32.88%.

In the case of `CN1CC2(CCN(C(=O)c3ccc4c(=O)n(C)cnc4c3)CC2)CC1=O`, the INHIBITION is -7.68%. Turning to `CCNc1ncc(C(=O)NCCc2csc(CSC)n2)cn1`, the INHIBITION is reported as -45.11%. Next, `Cc1cnc(CN2CCCC(c3nc4ccccc4n3C(C)C)C2)o1` (centres undefined): 37.77%; `COCc1nc(C(=O)N2CCCC(n3ccnc3)C2)cs1` (centres undefined): 28.54%; `c1ccc(CN2CCc3nnc(CN4CCCCC4)n3CC2)nc1`: 2.71%. `COCCN(CCN(C)C)C(=O)NC1CC1`: the INHIBITION is -25.13%. For the molecule `Cc1ccc(CNC(=O)Cn2c(=O)c3cccnc3n2C)cc1F`, the INHIBITION is reported as 16.93%. As for `N#Cc1ccc(CN2CCN(Cc3ccncc3Cl)CC2=O)cc1`, the figure is 26.27%; as for `COc1cccc(C2CC(=O)Nc3nc(N4CCCCC4)sc32)c1OC` (centres undefined), -18.15%. Next, `CNc1nc(CNC(=O)Nc2cccc(Cl)c2Cl)cs1`: 61.09%. As for `CC(C)(C)C(CCO)NC(=O)Nc1ccncc1` (centres undefined), the figure is 6.84%; as for `CC(C)C[C@H](NC(=O)Nc1ccc(F)c(Cl)c1)C(=O)O`, -9.89%.

(Values after ChEMBL document CHEMBL4513216, “Probing the Open Global Health Chemical Diversity Library for Multistage-Active Starting Points for Next-Generation Antimalarials” (ACS Infect Dis, 2020).)
